A selection: hits, their analogues and other compounds. The true share with any hit is near 3.3%.
TbPYK inhibitor = T. brucei pyruvate kinase inhibition; TbPYK enzyme, Kinase-Glo Plus ATP luminescence, 45 min; Potency, µM (top dose mostly 76.8 µM), for the others: at the top dose activity, negative = inhibition, hits mostly inhibitors; hit rate 0.12% among 410,000; AID 624173; further: nearly all actives have a fitted effect of over 50% in size
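Quantitative HTS: titrated library compounds versus trypanosomal pyruvate kinase in TEA buffer (pH 7.2) containing KCl, MgCl2, BSA and Tween-20. Reactions were initiated with ADP, 130 uM final. Kinase-Glo Plus luminescence was read after 45 min at RT.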
LmPK inh = inhibitors of Leishmania mexicana pyruvate kinase. Q27686. purified LmPK, Kinase-Glo ATP luminescence, 1 h. Potency, µM (highest dose often 57.5 µM), for the others: at the highest dose activity change, negative = inhibition, most hits filed as inhibitors. hit rate 0.37% among 290,000. AID 1721
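Pyruvate kinase activity monitored as ATP production (luciferase luminescence). Conditions: 0.1 nM enzyme, 0.5 mM PEP, 0.1 mM ADP, 1 h, RT; normalized against uninhibited and no-enzyme wells.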
FBPA Giardia inh = Giardia lamblia aldolase inhibition | AID 2451 | Potency, µM (series often up to 59.6 µM), without a hit: at the highest dose activity, negative = inhibition, hits mostly inhibitors | purified Giardia FBPA | A8B2U2 | hit rate 0.71% among 290,000; further: nearly all actives have a fitted effect of over 55% in size
Target sequence (A8B2U2 whole entry, looked up): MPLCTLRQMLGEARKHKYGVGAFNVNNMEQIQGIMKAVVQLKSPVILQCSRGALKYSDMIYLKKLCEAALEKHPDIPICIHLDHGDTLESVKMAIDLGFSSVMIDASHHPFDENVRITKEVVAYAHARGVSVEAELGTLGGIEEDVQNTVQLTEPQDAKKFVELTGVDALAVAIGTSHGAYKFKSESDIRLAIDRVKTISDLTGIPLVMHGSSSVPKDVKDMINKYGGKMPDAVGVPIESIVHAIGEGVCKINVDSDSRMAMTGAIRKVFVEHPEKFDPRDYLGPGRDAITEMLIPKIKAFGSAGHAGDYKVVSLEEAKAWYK
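40 nM FBPA preincubated 10 min at RT with compound (up to 57.5 uM final), then substrate plus GAPDH/TPI/NAD/arsenate coupling and diaphorase/resazurin added. Fluorescence read after 20 min at RT, 525/598 nm.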
RE007 growth inh = less growth of the S. pombe RE007 Vpr strain. S. pombe RE007 Vpr strain, BacTiter-Glo ATP luminescence, 24 h. Potency, µM (top dose mostly 92.2 µM), for inactives: at the highest dose activity change, negative = less growth, most hits filed as inhibitors. hit rate 0.21% among 360,000. AID 651644; active means well fitted falling curve with a large enough effect; inconclusive means small, poorly fitted or top-dose-only effect; inactive means no such curve, though single readings can be large or run the other way; further: nearly all actives have a fitted effect of over 50% in size
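Fission yeast strain RE007, carrying one chromosomally integrated HIV-1 vpr copy, was seeded at OD 0.01 in PMG+AL medium with 23 nL pinned compound. After 24 h at 30 °C and 99% humidity, viability was read by BacTiter-Glo luminescence.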
Sm TGR inh = S. mansoni TGR enzyme inhibition; Potency, µM (titrated, usually from 114 µM), for the others: top-dose activity change, negative = inhibition, hits mostly inhibitors; purified TGR, DTNB reduction, TNB absorbance 405 nm; hit rate 3% among 360,000; further: nearly all actives have a fitted effect of over 60% in size
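Kinetic colorimetric format: TGR-catalysed, NADPH-driven DTNB reduction monitored via TNB absorbance. Enzyme dispensed at 20 nM; compound exposure 15 min at room temperature before reaction start.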
* = called active by the depositor; ? = inconclusive; . = not tested or not shown; ! = not confirmed by another sample; [ ] = dose if it differs, or a comment. Unless noted, the call rests on the fitted dose curve; in most records, active means well fitted curve in the direction sought with a large enough effect; inconclusive means small, poorly fitted or top-dose-only effect, or another doubt; inactive means no such curve, though single readings can be large; an effect the other way counts as inactive or inconclusive. On the % scale 0 is the no-effect control and ±100 the full control effect; potency means the concentration at half of the fitted maximal effect.

SMILES | TbPYK inhibitor | LmPK inh | FBPA Giardia inh | RE007 growth inh | Sm TGR inh
COC(=O)CCC(=O)OC1(C)C(=O)C=C2C=C3CCCN3C=C2C1=O (configuration not stated) | -3% | -8%[11.5 µM] | ? | -6% | ?
COc1ccc(C(c2nnnn2CCc2ccccc2)N2CCN(C)CC2)cc1OC (configuration not stated) | -15% | 8% | 6% | 9% | 89µM*
Cn1c(Cl)nc2ccccc21 | 1% | -3% | 1% | 4% | 1%
CN(C)S(=O)(=O)c1ccc(C(=O)NCc2ccco2)cc1 | 0% | 1% | 0% | 14% | -7%
C[C@@H]1O[C@@H](OC[C@@H]2O[C@H](Oc3c(-c4ccc(O)cc4)oc4cc(O)cc(O)c4c3=O)[C@@H](O)[C@H](O)[C@H]2O)[C@H](O)[C@H](O)[C@H]1O | 0% | . | . | -4% | .
CCCSc1nnc(-c2c[nH]c3ccccc23)n1C | -1% | 5% | 0% | -15% | -2%
COc1cc(/C=N/N=C2/NC(=O)C(CC(=O)O)S2)ccc1OCc1ccc(Cl)cc1 (configuration not stated) | 18µM* | ? | 7% | -2% | -10%
Cc1ccc(-c2nc3cnccn3c2Nc2ccc3c(c2)OCO3)o1 | -12% | -7% | 4% | 2% | 50µM*
Cc1cc(C)c2c(c1)NC(C(=O)O)C1CC=CC21 (configuration not stated) | ? | -2% | -14% | -18% | 0.63µM*
CCNC(=S)N/N=C/c1c(C)nn(-c2cccc(Cl)c2)c1Cl | -1% | 0% | 3% | -3% | -17%
O=C(Nc1ccc(Cl)cc1C(=O)Nc1ccncc1)c1ccco1 | -1% | 5% | -3% | -11% | 40µM*
Cc1cccc2cc(C3CC(c4ccco4)=NN3S(C)(=O)=O)c(Cl)nc12 (configuration not stated) | -2% | 0% | -8% | 25% | 32µM*
COc1ccc(OC)c(NC(=O)N2CC(C)Oc3ccc(C)cc32)c1 (configuration not stated) | 1% | . | . | . | -8%
O=C(OC(C(=O)NCc1cccs1)c1ccccc1Cl)c1ccco1 (configuration not stated) | -21% | 9% | -5% | 2% | 45µM*
Cc1cccc(/C(N)=N/OC(=O)c2ccco2)c1 | -15% | 16µM* | 5% | ? | 4%
O=C(/C=C/c1ccccc1Cl)c1cccnc1 | -22% | -16% | -1% | ? | 13µM*
O=C(N/N=C/c1cccs1)c1n[nH]c2c1CCCC2 | -21% | 14µM* | 1% | -9% | 15%
COc1cc2c(cc1OC)C(c1ccc(-c3ccc(Cl)c(Cl)c3)o1)=NCC2 | -28% | 13µM* | -21% | 32µM* | ?
Oc1ccc2ccccc2c1CN1CCOCC1 | 4% | 7% | -24% | -27% | 0.45µM*
COc1ccc(CNC(=O)CN(C)CC(=O)Nc2ccccc2Br)cc1 | 8% | . | . | 13% | .
S=C(NCc1ccco1)Nc1cc(-c2ccccc2)[nH]n1 | -19% | -3% | 1% | 0% | 16µM*
O=C(CCN1CCOCC1)c1ccc(Br)cc1 | -22% | -3% | -6% | 32µM* | 0%
COc1ccc(-c2csc(NC(=O)COC(=O)c3ccco3)n2)cc1 | -2% | 2% | -12% | -7% | ?
Cc1cccc(NC2=NC(=S)N(c3ccc(C(=O)O)cc3)C23CCCCC3)c1 | 4% | 0% | 1% | 7% | 6%
O=C1c2ccccc2NC(c2ccco2)N1NS(=O)(=O)c1ccccc1 (configuration not stated) | -4% | 4% | -2% | ? | -3%
SMILES | TbPYK inhibitor | LmPK inh | FBPA Giardia inh | RE007 growth inh | Sm TGR inh
Cc1cc(SCC(=O)NC(=O)NCc2ccco2)nc2ccccc12 | -14% | 3% | -2% | 17% | 40µM*
O=c1c(C(c2ccc(Cl)cc2)c2c(O)nc3n(c2=O)CCS3)c(O)nc2n1CCS2 | -8% | 10% | 12% | 3% | -1%
Clc1ccc(-c2nc(/C=N/N3CCOCC3)c3ccccn23)cc1 | 6% | 4% | -17% | 3% | 45µM*
COc1cccc(CN(C)Cc2c(O)ccc3ccccc23)c1 | 0% | -1% | -22% | -16% | 2.5µM*
CCOC(=O)CNc1ccc(OC(F)(F)F)cc1 | 1% | 5% | 3% | 0% | 3%
CC(=O)N1CCN=C1SCc1ccc(Br)cc1 | -3% | -6% | 4% | -2% | 18%
Cc1ccc(-n2c(Cc3ccccc3)n[nH]c2=S)cc1 | ? | 7.9µM* | 6% | 7% | 4%
Cc1cc2oc(=O)cc(-c3ccccc3)c2c(C)c1-c1ccc(O)cc1 | -4% | . | 29%[89.2 µM] | 8% | .
CCN(CC)c1ccc(-c2nc(-c3ccccn3)no2)cc1[N+](=O)[O-] | -4% | . | . | . | 50µM*
CCCNS(=O)(=O)c1ccc2nc(NC(=O)c3ccc(F)cc3)sc2c1 | 1µM* | . | . | . | -4%
COc1ccc(-c2[nH]nc3nc(-c4cc(Br)ccc4OC)cc(C(=O)O)c23)cc1 | 3% | . | . | . | 4%
CC(C)(C)c1cc(C(=O)N/N=C/c2ccncc2)n[nH]1 | -10% | -12% | . | -13% | 57%
CCOC(=O)C1=C(CSc2nc(C)ccc2C#N)OC(N)=C(C#N)C1c1cccc(OC)c1OC (configuration not stated) | ? | 24% | ? | 15% | 13µM*
COC(=O)c1c(C)oc(C)c1S(=O)(=O)Nc1ccccc1 | -1% | 6% | -5% | -16% | -5%
CCc1c(C)c(C#N)c2nc3ccccc3n2c1N(C)C | -9% | -3% | 5% | -2% | -16%
COC(=O)c1cnc(N2CCN(c3ccccc3F)CC2)c2ccccc12 | 3% | . | . | . | 6%
Nc1ncnc2c1ncn2[C@@H]1O[C@H](CNC(=O)[C@@H](N)COCc2ccccc2)[C@@H](O)[C@H]1O | 2% | . | . | -26% | .
CCc1noc(C)c1C(=O)Nc1ccc(F)c(F)c1 | 4% | . | . | 2% | -1%
Cc1ccc(NS(=O)(=O)c2cccc(C(=O)NCC(c3cccs3)N(C)C)c2)cc1 (configuration not stated) | -1% | 1% | 3% | -5% | -2%
C[C@@H]1CC=C[C@@H]2[C@H]1C(=O)N(Cc1ccccc1)[C@H]2c1ccccc1Br | -9% | . | 11% | 6% | .
O=C1CC(c2ccco2)Sc2nc3ccccc3n21 (configuration not stated) | -13% | -11% | 0% | ? | 50µM*
COc1ccc(NC(=O)CCc2nnc3n(Cc4ccc(C)cc4)c(=O)c4ccccc4n23)cc1 | 2% | . | . | . | -12%
CCOC(=O)c1cc2c(=O)n3ccccc3nc2n(Cc2ccco2)c1=NC(=O)c1ccccc1OC | 0% | 1% | -15% | 1% | 5.6µM*
N#CC1(C#N)C(c2ccccc2)OC23CCCCCC2C1(C#N)C(=N)O3 (configuration not stated) | 0% | -5% | -25% | -3% | 25µM*
COc1cccc(C(=O)C(CCC#N)c2ccccc2)c1 (configuration not stated) | -8% | . | . | -5% | .
Cn1c(=O)c2c(nc(SCCN3CCCCC3)n2C)n(C)c1=O | 2% | -7% | 5% | -2% | 0%
CCN1CCCc2cc(CN(CCN3CCOCC3)C(=S)Nc3ccccc3OC)ccc21 | -2% | -1% | -8% | -4% | 3%

High-throughput results deposited in PubChem BioAssay by National Center for Advancing Translational Sciences (NCATS).
